Screens (PubChem BioAssay)
This is a sample that favours compounds with a hit; in the whole collection about 5.8% have one here.
TRPV1 PAM – HTS Assay for Compounds that Act as Potentiators of the Vanilloid Receptor 1 | hit rate 0.02% among 320,000 | TRPV1-expressing cells, Fluo-8 calcium influx, capsaicin EC20 potentiation | potentiation, % at 8.33 µM; in the data active means potentiation above about 80%; inconclusive means between about 30% and that limit; further: 0% is about no effect
Target sequence (Q8NER1 whole entry, looked up): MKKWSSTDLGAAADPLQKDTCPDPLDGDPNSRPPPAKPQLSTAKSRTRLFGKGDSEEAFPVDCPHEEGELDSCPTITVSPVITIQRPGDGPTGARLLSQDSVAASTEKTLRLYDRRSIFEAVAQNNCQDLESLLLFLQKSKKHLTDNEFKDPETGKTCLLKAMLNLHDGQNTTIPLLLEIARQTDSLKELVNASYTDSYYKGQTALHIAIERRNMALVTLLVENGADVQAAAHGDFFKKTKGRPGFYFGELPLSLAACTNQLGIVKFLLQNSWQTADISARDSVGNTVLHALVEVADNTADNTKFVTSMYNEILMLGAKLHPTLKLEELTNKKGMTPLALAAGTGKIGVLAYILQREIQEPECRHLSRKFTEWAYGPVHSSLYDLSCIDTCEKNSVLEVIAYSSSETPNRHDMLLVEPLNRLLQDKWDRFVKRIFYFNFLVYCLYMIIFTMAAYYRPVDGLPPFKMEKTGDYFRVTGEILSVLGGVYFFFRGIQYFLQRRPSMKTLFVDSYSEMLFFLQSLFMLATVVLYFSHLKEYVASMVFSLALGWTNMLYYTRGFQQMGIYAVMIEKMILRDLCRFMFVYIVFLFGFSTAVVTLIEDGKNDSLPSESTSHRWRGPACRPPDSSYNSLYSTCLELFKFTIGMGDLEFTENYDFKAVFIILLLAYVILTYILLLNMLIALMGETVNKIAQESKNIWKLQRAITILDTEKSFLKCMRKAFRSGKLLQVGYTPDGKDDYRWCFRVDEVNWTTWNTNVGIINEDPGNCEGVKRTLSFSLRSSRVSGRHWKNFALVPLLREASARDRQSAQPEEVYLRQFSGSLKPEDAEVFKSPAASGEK
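Fluo-8 calcium influx in TRPV1-expressing cells, kinetic read (ex 480/em 520 nm). Compound added and read 3 min for agonist activity, followed by capsaicin at EC20 final and 2 min further read for enhancement.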
TRPV1 agonist – HTS Assay for Compounds that Act as Agonists of the Vanilloid Receptor 1. hit rate 0.19% among 320,000. TRPV1-expressing cells, Fluo-8 calcium influx, agonist mode. AID 540275, 2011. activation, % at 8.33 µM; in the data active means activation above about 80%; inconclusive means between about 30% and that limit; further: 0% is about no effect
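Cells expressing TRPV1 were dye-loaded with Fluo-8 and read kinetically: 10 s baseline, 3 min after compound (agonist portion), then 2 min after EC20 capsaicin (allosteric enhancer portion). Calcium-bound dye fluorescence at 480/520 nm.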
uPA surface inh – qHTS for Inhibitors of Cell Surface uPA Generation; cell surface uPA generation assay, qHTS; Potency, µM (top dose mostly 38.3 µM), inactives show at the highest dose activity change, negative = inhibition, hits mostly inhibitors; hit rate 0.31% among 330,000; AID 540303, 2011; active means well fitted inhibition curve with a large enough effect; inconclusive means small, poorly fitted or top-dose-only effect; inactive means no such curve, though single readings can be large or run the other way; tested in mouse RAW 264.7 cells; further: potency means the concentration at half of the fitted maximal effect; on the % scale 0 is the no-effect control and ±100 the full control effect; nearly all actives have a fitted effect of over 55% in size
VP16 counter – VP16 counterscreen qHTS for inhibitors of ROR gamma transcriptional activity | Drosophila S2 Gal4-VP16 UAS-luciferase, luminescence, 20 h | hit rate 3.5% among 310,000 | AID 2546, 2010 | Potency, µM (highest dose often 53.6 µM), for the others: top-dose activity, negative = inhibition, actives largely listed as inhibitors;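 further: Gal4-VP16 expression switched on by copper sulfate through the metallothionein promoter; potency means the concentration at half of the fitted maximal effect; on the % scale 0 is the no-effect control and ±100 the full control effect; nearly all actives have a fitted effect of over 50% in size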
RORgamma inh – qHTS for inhibitors of ROR gamma transcriptional activity | Potency, µM (highest dose often 53.6 µM), without a hit: top-dose activity change, negative = inhibition, usual class: inhibitors | Drosophila S2 Gal4-RORgamma UAS-luciferase reporter, 20 h | hit rate 5.4% among 310,000 | AID 2551, 2010; further: potency means the concentration at half of the fitted maximal effect; on the % scale 0 is the no-effect control and ±100 the full control effect; nearly all actives have a fitted effect of over 60% in size
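Schneider cells (Drosophila), stable Gal4 DBD–ROR gamma + UAS-luc; 1 hr cmpd preincubation; Cu2+ induction 700 uM final; 20 hr ambient; luminescence.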
* hit, by the source's call; ? = inconclusive; · = no result shown; ! = not active in a repeat; [ ] = dose if it differs, or a comment. Unless noted, the call rests on the fitted dose curve; in most records, active means well fitted curve in the direction sought with a large enough effect; inconclusive means small, poorly fitted or top-dose-only effect, or another doubt; inactive means no such curve, though single readings can be large; an effect the other way counts as inactive or inconclusive.

SMILES	TRPV1 PAM	TRPV1 agonist	uPA surface inh	VP16 counter	RORgamma inh
Cn1cc(C=O)c2cc(S(=O)(=O)N3CCOCC3)ccc21	0.5	1.9	2.4%	7.9%	-24.9%
S=C(NCCc1cccc(Cl)c1)NCc1ccccc1	-1.9	?	·	?	8.91µM*
CCOc1ccc(C(=O)NC(C(=O)NCC(c2cccs2)N(C)C)C(C)C)cc1 (stereo unspecified)	-3.6	0.7	3.5%	·	·
N/C(Cn1cncn1)=N\NC(=O)C(=O)Nc1ccc(Cl)cc1Cl	?	-0.2	-3.6%	?	10µM*
C[C@H](NC(=O)c1[nH]cnc1C(=O)Nc1ccc(Cl)cc1)C(=O)OC(C)(C)C	29.1	8.8	-2.5%	1.41µM*	1µM*
O=c1c(O)c(-c2ccc(O)cc2)oc2ccc(O)cc12	·	·	·	-2.7%	?
CC1=NN(C(=O)CSCc2ccccc2)C(O)(c2ccccc2)C1 (stereo unspecified)	7.2	-1.6	-38.3%	12.6µM*	?
CC(C)(C)c1cccc(C2(O)C(=O)c3ccccc3C2=O)c1O	15.2	0.5	-3.2%	12.6µM*	-27.5%
CCOC(=O)C1=C(C)NC(=NC)SC1c1ccccc1 (stereo unspecified)	6.5	1.4	0.3%	-8.9%	-12.3%
Cc1ccccc1OCCCCn1cnc2ccccc21	-3.8	13.3	-6.8%	10µM*	-100.9%
CCOC(=O)c1cc2n(c1/N=C/N(C)C)-c1ccccc1C2=O	-21.7	?	-18.6%	1.6%	0.0%
c1ccc(CN2CCN(c3ncnc4nc[nH]c34)CC2)cc1	?	2.7	-17.6%	-14.9%	8.6%
COc1ccc(C2CC2/C(=N/O)c2ccccn2)cc1 (stereo unspecified)	-40.2	?	-4.1%	3.16µM*	?
COc1cccc(CNc2cccc3cccnc23)c1O	4.4	1.0	·	·	-12.9%[0.365 µM]
Cc1ccc(N=Nc2c(C)[nH]n(C(N)=S)c2=O)cc1C	1.4	3.5	-1.5%	1.12µM*	0.224µM*
CN(C)NC(=S)NC(=O)C12CC3CC(CC(C3)C1)C2	-14.2	1.1	5.5%	2.82µM*	1µM*
O=C(c1ccc(-c2ccccc2)cc1)c1ccc([N+](=O)[O-])cc1	1.2	5.2	·	2.7%	32.2%
Cc1ccsc1/C=N/NC(=O)c1nnn(-c2nonc2N)c1CSc1ccccc1	0.3	18.7	6.1%	3.98µM*	2.51µM*
CN1CCN(C(=S)NC(=O)c2ccc(Cl)cc2)CC1	8.4	1.0	5.1%	1µM*	0.398µM*
COC(=O)Cc1ccc(NC(=O)c2ccc(C(C)(C)C)cc2)cc1	-11.1	81.4*	-8.5%	?	1.58µM*
CCOc1ccc(NC(=S)NC(=O)Cc2ccccc2)cc1	10.6	86.9*	4.5%	10µM*	3.98µM*
Cc1cc(C)cc(-n2c(C)cc(/C=N/NC(=O)c3ccncc3)c2C)c1	-25.2	?	1.1%	-8.1%[10 µM]	7.08µM*
CC(Cc1cccs1)NC(=S)Nc1ccc(Cl)cc1 (stereo unspecified)	-13.4	?	-4.5%	14.1µM*	7.08µM*
CCOc1cc(NC(=S)NCC2CCCO2)c(OCC)cc1NC(=O)CC (stereo unspecified)	3.4	-0.5	4.9%	-6.8%	-20.2%
Cc1cc(C)n(CCNC(=O)c2cc(COc3ccc4ncccc4c3)on2)n1	-10.9	1.4	-30.4%	?	?
SMILES	TRPV1 PAM	TRPV1 agonist	uPA surface inh	VP16 counter	RORgamma inh
O=C1C2C3C=CC(C3=C3CCCCC3)C2C(=O)N1c1ccccc1 (stereo unspecified)	-14.7	18.9	7.9%	2.4%	12.6µM*
CC(=O)Nc1ccc(C(=O)OCC(=O)Nc2c(F)cccc2F)cc1	·	·	8.3%	-14.6%	0.1%
O=c1c(O)c(-c2cccc(O)c2)oc2ccccc12	·	·	·	1.5%	?
C=C(C)c1cccc(C(C)(C)NC(=O)Nc2cccnc2)c1	?	97.6*	4.9%	24.2%	?
Cc1n[nH]c(=S)n1-c1ccc(Cl)cc1	9.4	-2.5	-4.3%	-9.3%	?
COc1cccc(OCC(=O)NNC(=S)Nc2ccc(Cl)cc2Cl)c1	13.0	-1.8	4.8%	-8.4%	15.8µM*
CC(C)[C@H](NC(=O)c1ccccc1)C(=O)OCC(=O)NCc1ccc2c(c1)OCO2	·	·	0.4%	·	·
O=S(=O)(NCc1ccccn1)c1ccc(Cl)c(C(F)(F)F)c1	-18.7	25.7	-28.7%	?	7.08µM*
CC1CCC(NCCNC(=O)c2ccco2)CC1 (stereo unspecified)	-1.0	1.5	1.5%	-3.8%	0.4%
C/C(Cn1cnc([N+](=O)[O-])n1)=N\NC(=O)c1cccnc1	-1.7	-5.0	-2.5%	-6.6%	1.6%
Fc1cccc2sc(Nc3nc4cc5c(cc4s3)OCCO5)nc12	6.8	-4.7	-6.6%	11.2µM*	5.62µM*
COC(=O)CC(=O)CSc1nc2c(cc1C#N)CCC2	2.7	4.2	5.9%	17.8µM*	?
O=c1c2ccccc2nc(N/N=C/c2ccc(O)cc2)n1O	3.5	-5.4	-4.2%	-27.8%	11.2µM*
Nc1ncc([N+](=O)[O-])c(N2CCCCCC2)n1	3.5	0.8	-1.8%	-22.1%	11.2µM*
CCCCOc1ccc(/C=N/NC(=O)c2csc(C)c2C)cc1	1.1	?	2.6%	?	11.2µM*
C=CCNC(=O)CC(=O)N/N=C/c1cccc(C)c1	-1.3	2.3	-1.1%	-13.6%	-10.7%
O=C(NC(=S)Nc1ccccc1)c1ccc(-c2ccccc2)cc1	2.1	-0.2	-0.3%	4.47µM*	3.55µM*
CC(C)CCNC(=O)C1CCN(Cc2cccc(OCc3ccccc3)c2)CC1	27.1	91.7*	-10.3%	5.3%	43.4%
CS(=O)(=O)c1cnc2c(S(=O)(=O)c3ccccc3)cnn2c1N	8.2	-1.6	-0.6%	7.9%	13.6%
CN(C)CCCN(C(=O)COc1ccccc1)c1nc2ccc(F)cc2s1	-8.1	-0.5	11.9%	-1.4%	-10.0%
Cc1ccc(S(=O)(=O)N(C)C)cc1NC(=O)c1cncc(Br)c1	?	0.4	4.4%	2.51µM*	10µM*
CCOc1c(OC(C)=O)ccc(/C=C/c2ccc3cccc(OC(C)=O)c3n2)c1[N+](=O)[O-]	1.3	-1.8	·	3.55µM*	3.16µM*
O=C(c1ccc2nc(N3CCOCC3)sc2c1)N1CCC(Cc2ccccc2)CC1	-1.3	?	-1.6%	0.224µM*	?
Cc1cccc(-n2ncc3c2CCCC3NC(=O)Cc2c(C)noc2C)c1C (stereo unspecified)	2.2	?	-16.9%	10µM*	19.6%
C(=N\Nc1ncnc2ccccc12)/c1ccccc1	-18.7	?	-4.2%	1µM*	2.51µM*
